Data reported in PubChem BioAssay AID916 (National Center for Advancing Translational Sciences (NCATS), 2007).
Records with an inconclusive call do not appear. Active and inactive are the calls of the source. The call rests on the fitted dose curve; in most records, active means well fitted activation curve with a large enough effect in the signal ratio, with a control signal flat (not every such curve was filed as active); inconclusive means small, poorly fitted or top-dose-only effect, or a change in a side signal; inactive means flat fitted curve, though single readings scatter; the % refers to the signal ratio.

Assay: Confirmation Concentration-Response Assay for Cell signaling CRE-BLA (Fsk stim)
Conditions: CHO CRE-bla reporter (cAMP response element driving beta-lactamase), NKH477 EC10 stim, FRET ratio; series mostly up to 38.3 µM
Text: NIH Molecular Libraries Screening Centers Network [MLSCN] NIH Chemical Genomics Center [NCGC] MLSCN Grant: 1X01MH079867-01 Assay Provider: Marshall W. Nirenberg, U.S. National Heart, Lung and Blood Institute CRE beta-lactamase Assay Overview Memories persist for different lengths of time, from seconds or minutes to a lifetime. There are two kinds of memory: short-term memory (STM) and long-term memory (LTM). STM lasts for minutes to hours, which maybe mediated by modifications of molecules involved in synaptic functions. LTM lasts for days or longer, and may be due to the formation of new synapses or restructuring of existing synapses. LTM, but not STM, requires gene transcription and synthesis of proteins. CREB (cyclic-AMP Responsive Element Binding Protein) is one of the candidates plays an important role for enhancement of some types of LTM. CREB, a family of transcription factors, regulates the transcription of genes containing cAMP Responsive Elements (CRE). CRE is a nucleotide sequence often found in the promoter regions of genes that are binding sites for CREB. Using a beta-lactamase reporter-gene under control of cAMP responsive element, a cell-based assay [CellSensor(TM) CRE-bla CHO developed by Invitrogen Corp.] was used to measure forskolin-induced signaling. The selected compounds were measured for their ability to modulate positively the action of EC10 NKH 477, a water soluble forskolin, on reporter gene activity. Compounds were screened in a titration series in 1536-well format. Positive modulators were identified based on the AC50 values derived from the screening data.
NCGC Assay Protocol Summary 2000 cells/5uL in Opti-MEM medium containing 0.5% dialyzed FBS, 0.1 mM NEAA, 1 mM sodium pyruvate and 10 mM HEPES was dispensed into 1536-well plates and cells were cultured at 37 degrees Celsius overnight. Next day 23 nL of compounds or DMSO were delivered to each well using a pin tool, and 1uL of EC10 level of NKH 477, or EC100 level of IBMX, a PDE inhibitor, in the present of NKH 477, or assay medium was added. And then the plates were incubated at 37 degrees Celsius for 3 hours. 1 uL of CCF4-dye mixture was added to each well. After incubated at room temperature for 2 hours the plates were measured on an EnVision plate reader at Excitation 405nm, Emission1=460nm and Emission 2=530nm. The %Activity was determined from the ratio of 460nm/530nm. Keywords: NIH Roadmap, MLSCN, MLSMR, qHTS, NCGC, CRE, beta-lactamase reporter-gene assay.

Structure (SMILES) | Potency
CC1(C)Cc2c(sc3nc(SCC#N)n(C4CCCCC4)c(=O)c23)CO1 | 20 µM (active)
Cc1cc(Nc2ccc3ccccc3c2)n2ncnc2n1 | inactive
CCCN(CCC)CCNC(=O)c1cc2c(=O)n(C)c3ccccc3c2n1C | inactive
O=c1[nH]c(SCc2ccccc2Cl)nc2c1cnn2-c1ccccc1 | 3.98 µM (active)
COc1ccc(/C(O)=C(\C#N)c2nc3ccccc3n2C)cc1OC | 15.8 µM (active)
